Measurements reported in PubChem BioAssay AID1159580 (chemical genetic matrix, 2015).
Several values for one entry are separate records, joined by “and”; a condition that tells them apart may be missing. Equal values may be shown once. Among all 5,500 compounds or so, about 2,000 (36%) were called active. About 18% were inconclusive and are not listed. No stated cut-off is given here; in the data, active means normalized growth mostly below about 0.91 (no sharp cut-off); inconclusive means no clear call, values can overlap the other calls; inactive means mostly above about 0.92. The list shows a part of the results.

Assay: chemical genetic growth profiling, strain panel (AID 1159580);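 further: tested at 20 µM; growth read once vehicle control cultures reached saturation at 30 °C; 1 = growth at the plate median or of vehicle wells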
Conditions: S. cerevisiae deletion strains, growth OD

Measured: normalized growth

CS(=O)(=O)c1ccc(C2=C(c3ccccc3)C(=O)OC2)cc1
inactive: locus YAL013W, strain DEP1, stronger effect = lower value 0.996 | locus YAL021C, strain ccr4, stronger effect = lower value 0.955 | locus YAL026C, strain drs2, stronger effect = lower value 0.985 | locus YAL030W, strain snc1, stronger effect = lower value 0.971 | locus YBL061C, strain skt5, stronger effect = lower value 0.972 | locus YBR009C, strain hhf1, stronger effect = lower value 0.959 | locus YBR021W, strain FUR4, stronger effect = lower value 0.986 | locus YBR023C, strain chs3, stronger effect = lower value 0.979 | locus YBR171W, strain sec66, stronger effect = lower value 0.983 | locus YBR229C, strain ROT2, stronger effect = lower value 1 | locus YBR231C, strain swc5, stronger effect = lower value 1 | locus YBR279W, strain paf1, stronger effect = lower value 0.987 | locus YCL011C, strain gbp2, stronger effect = lower value 0.975 | locus YCL016C, strain dcc1, stronger effect = lower value 0.98 | locus YCL029C, strain bik1, stronger effect = lower value 0.994 | locus YCL061C, strain MRC1, stronger effect = lower value 0.986 | locus YCL069W, strain vba3, stronger effect = lower value 0.976 | locus YCR088W, strain abp1, stronger effect = lower value 0.985 | locus YDL005C, strain med2, stronger effect = lower value 0.983 | locus YDL035C, strain GPR1, stronger effect = lower value 0.973 | locus YDL040C, strain nat1, stronger effect = lower value 0.984 | locus YDL074C, strain BRE1, stronger effect = lower value 0.929 | locus YDL101C, strain DUN1, stronger effect = lower value 0.99 | locus YDL134C, strain PPH21, stronger effect = lower value 1.01 | locus YDL185W, strain tfp1, stronger effect = lower value 0.963 | locus YDL192W, strain arf1, stronger effect = lower value 0.98 | locus YDR001C, strain nth1, stronger effect = lower value 0.985 | locus YDR069C, strain doa4, stronger effect = lower value 0.967 | locus YDR101C, strain arx1, stronger effect = lower value 0.995 | locus YDR137W, strain rgp1, stronger effect = lower value 1.02 | locus YDR150W, strain NUM1, stronger effect = lower value 0.991 | locus YDR159W, strain sac3, stronger effect = lower value 0.968 | locus YDR162C, strain NBP2, stronger effect = lower value 0.979 | locus YDR195W, strain ref2 0.963 | locus YDR297W, strain sur2, stronger effect = lower value 0.983 | locus YDR318W, strain mcm21, stronger effect = lower value 0.983 | locus YDR334W, strain swr1, stronger effect = lower value 0.968 | locus YDR335W, strain msn5, stronger effect = lower value 0.982 | locus YDR388W, stronger effect = lower value 0.991 | locus YDR392W, strain spt3, stronger effect = lower value 0.954 | locus YDR502C, strain sam2, stronger effect = lower value 0.983 | locus YEL003W, strain gim4, stronger effect = lower value 0.977 | locus YEL037C, strain rad23, stronger effect = lower value 0.992 | locus YEL061C, strain CIN8 (second series), stronger effect = lower value 0.97 | locus YEL061C, strain CIN8, stronger effect = lower value 0.984 | locus YER015W, strain faa2, stronger effect = lower value 0.98 | locus YER016W, strain bim1, stronger effect = lower value 0.985 | locus YER110C, stronger effect = lower value 0.988 | locus YER111C, strain swi4, stronger effect = lower value 0.978 | locus YER155C, strain BEM2 (second series), stronger effect = lower value 0.98 | locus YER155C, strain BEM2, stronger effect = lower value 1.04 | locus YER167W, strain BCK2, stronger effect = lower value 0.989 | locus YFR010W, strain ubp6, stronger effect = lower value 0.961 | locus YGL078C, strain dbp3, stronger effect = lower value 0.996 | locus YGL086W, strain mad1, stronger effect = lower value 0.983 | locus YGL167C, strain pmr1, stronger effect = lower value 0.971 | locus YGL173C, strain kem1, stronger effect = lower value 0.989 | locus YGL227W, strain vid30, stronger effect = lower value 0.969 | locus YGL240W, strain doc1, stronger effect = lower value 0.975 | locus YGL248W, strain PDE1, stronger effect = lower value 1 | locus YGL253W, strain hxk2, stronger effect = lower value 0.987 | locus YGR078C, strain PAC10, stronger effect = lower value 0.957 | locus YGR135W, strain pre9, stronger effect = lower value 0.979 | locus YGR229C, strain SMI1, stronger effect = lower value 0.971 | locus YGR252W, strain gcn5, stronger effect = lower value 0.967 | locus YHR013C, strain ard1, stronger effect = lower value 0.971 | locus YHR027C, strain rpn1, stronger effect = lower value 0.963 | locus YHR030C, strain SLT2, stronger effect = lower value 0.994 and 1.03 | locus YHR079C, strain IRE1 (second series), stronger effect = lower value 0.992 | locus YHR079C, strain IRE1, stronger effect = lower value 1.03 | locus YHR094C, strain hxt1, stronger effect = lower value 0.984 | locus YHR129C, strain ARP1, stronger effect = lower value 1 | locus YHR142W, strain chs7, stronger effect = lower value 0.984 | locus YHR200W, strain rpn10, stronger effect = lower value 0.969 | locus YIL066C, strain RNR3, stronger effect = lower value 1.01 | locus YIL073C, strain SPO22, stronger effect = lower value 0.936 | locus YIL125W, strain kgd1, stronger effect = lower value 0.999 | locus YIR030C, strain dcg1, stronger effect = lower value 0.987 | locus YJL092W, strain hpr5, stronger effect = lower value 0.984 | locus YJL095W, strain BCK1 (second series), stronger effect = lower value 0.977 | locus YJL095W, strain BCK1, stronger effect = lower value 0.951 and 1.01 | locus YJL115W, strain asf1, stronger effect = lower value 0.962 | locus YJL129C, strain trk1, stronger effect = lower value 0.978 | locus YJL134W, strain LCB3, stronger effect = lower value 0.998 | locus YJL154C, strain vps35, stronger effect = lower value 0.991 | locus YJL164C, strain tpk1, stronger effect = lower value 0.965 | locus YJL166W, strain qcr8, stronger effect = lower value 0.986 | locus YJL168C, strain set2, stronger effect = lower value 0.993 | locus YJL187C, strain SWE1 (second series), stronger effect = lower value 0.989 | locus YJL187C, strain SWE1, stronger effect = lower value 0.981 | locus YJR043C, strain POL32, stronger effect = lower value 0.955
